Screening results (PubChem BioAssay)
Hits are enriched below; roughly 15% of the tested compounds scored in any of these assays.
DT40 TDP1 CPT = growth inhibition of DT40 Tdp1-/-;hTDP1 cells with camptothecin (screen for TDP1 inhibitors) | AID 686979 | chicken DT40 Tdp1-/-;hTDP1 cells + 20 nM CPT, ATP luminescence, 48 h | 420,000 tested, 12% active | Potency, µM (titrated, usually from 46.2 µM), for inactives: top-dose activity change, negative = growth inhibition, most hits filed as inhibitors; further: nearly all actives have a fitted effect of over 55% in size
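Chicken DT40 Tdp1-/- cells stably complemented with human TDP1 were seeded at 400 cells/well in medium containing 20 nM camptothecin, exposed to pin-transferred compounds, and grown at 37 °C for at least 48 hr. Viability was read as ATP luminescence.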
Gal4-VP16 FLuc = inhibits Gal4-VP16 luciferase reporter, ROR gamma counter-screen; Drosophila S2 Gal4-VP16 UAS-luciferase, luminescence, 20 h; Potency, µM (doses to about 53.6 µM), for inactives: top-dose activity, negative = inhibition, actives largely listed as inhibitors; 310,000 tested, 3.5% active;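 further: Gal4-VP16 expression switched on by copper sulfate through the metallothionein promoter; nearly all actives have a fitted effect of over 50% in size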
RORgamma inh = blocks mouse ROR gamma transcriptional activity | P51450 | Drosophila S2 Gal4-RORgamma UAS-luciferase reporter, 20 h | Potency, µM (top dose mostly 53.6 µM), inactives show top-dose activity change, negative = inhibition, hits mostly inhibitors | 310,000 tested, 5.4% active; further: nearly all actives have a fitted effect of over 60% in size
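In this cell-based reporter format, copper sulfate (700 uM final) drives Gal4–ROR gamma fusion expression from a metallothionein promoter in Drosophila Schneider cells; compounds preincubated 1 hr, reporter read after 20 hr at ambient temperature.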
ELG1 DNA repair = inhibitors of ELG1-dependent DNA repair in HEK293T cells | 330,000 tested, 2.3% active | HEK293T ELG1-luciferase reporter, luminescence, 16 h; DNA damage induced by 5-fluorouridine | Potency, µM (titrated, usually from 46.1 µM), without a hit: at the top dose activity change, negative = inhibition, actives largely listed as inhibitors | AID 504467; further: nearly all actives have a fitted effect of over 55% in size
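5-Fluorouridine DNA damage + compound/DMSO, 2,000 cells/well, 16 h, 37 °C/5% CO2. ONE-Glo, 30 min RT, luminescence. Readout = decrease in reporter signal.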
12-LOX inh = blocks human arachidonate 12S-lipoxygenase | P18054 | purified 12hLO, xylenol orange hydroperoxide absorbance | Potency, µM (highest dose often 108 µM), inactives show top-dose activity change, negative = inhibition, most hits filed as inhibitors | 580,000 tested, 1.1% active | AID 1671190
Target sequence (P18054 whole entry, looked up): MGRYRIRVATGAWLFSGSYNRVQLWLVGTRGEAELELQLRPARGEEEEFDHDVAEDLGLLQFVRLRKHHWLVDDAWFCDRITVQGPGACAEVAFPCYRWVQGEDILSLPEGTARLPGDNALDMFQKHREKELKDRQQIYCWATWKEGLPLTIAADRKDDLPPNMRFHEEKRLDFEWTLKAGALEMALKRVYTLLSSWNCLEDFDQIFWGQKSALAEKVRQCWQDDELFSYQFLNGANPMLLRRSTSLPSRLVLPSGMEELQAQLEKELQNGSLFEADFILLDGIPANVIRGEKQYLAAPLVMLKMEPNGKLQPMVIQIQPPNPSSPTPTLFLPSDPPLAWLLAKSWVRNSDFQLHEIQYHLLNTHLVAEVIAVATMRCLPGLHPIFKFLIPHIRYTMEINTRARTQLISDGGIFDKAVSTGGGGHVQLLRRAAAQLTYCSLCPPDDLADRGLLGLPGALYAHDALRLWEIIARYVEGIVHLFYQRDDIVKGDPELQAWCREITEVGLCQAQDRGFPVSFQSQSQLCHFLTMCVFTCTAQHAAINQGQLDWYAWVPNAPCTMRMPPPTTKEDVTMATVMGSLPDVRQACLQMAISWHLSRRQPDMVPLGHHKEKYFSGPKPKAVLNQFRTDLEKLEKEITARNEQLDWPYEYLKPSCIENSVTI
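Purified human 12hLO at 150 nM in 25 mM Hepes, 0.01% Triton X-100, pH 7.0, preincubated 15 min at room temperature with compound. Reaction started with 40 uM arachidonic acid, 30 min at room temperature. Hydroperoxide measured by Fe-xylenol orange, 573/405 nm absorbance ratio.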
DT40 TDP1 no CPT = qHTS for Inhibitors of human tyrosyl-DNA phosphodiesterase 1 (TDP1): qHTS in cells in absence of CPT; 420,000 tested, 15% active; Potency, µM (doses to about 46.2 µM), for inactives: at the highest dose activity change, negative = growth inhibition, hits mostly inhibitors; DT40 Tdp1-/- hTDP1 cells, no CPT, ATP luminescence, 48 h; further: nearly all actives have a fitted effect of over 55% in size
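A cellular qHTS used chicken DT40 cells lacking endogenous Tdp1 but carrying stably transfected human TDP1. Compounds were applied without camptothecin, and cell growth kinetics were judged by ATP-dependent luminescence after ≥48 hr.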
Numbers without * were called inactive; ? = inconclusive; / = not tested or not shown; [ ] = dose if it differs, or a comment. The call rests on the fitted dose curve; in most records, active means well fitted curve in the direction sought with a large enough effect; inconclusive means small, poorly fitted or top-dose-only effect, or another doubt; inactive means no such curve, though single readings can be large; an effect the other way counts as inactive or inconclusive. On the % scale 0 is the no-effect control and ±100 the full control effect; potency means the concentration at half of the fitted maximal effect.

SMILES	DT40 TDP1 CPT	Gal4-VP16 FLuc	RORgamma inh	ELG1 DNA repair	12-LOX inh	DT40 TDP1 no CPT
O=S(=O)(c1ccccc1)N1N=C(c2cccs2)CC1c1ccc(Br)cc1 (stereo not drawn)	23µM*	-3%	3%	-8%	-29%	15µM*
CC(C)Cn1c([N+](=O)[O-])nc2c1c(=O)[nH]c(=O)n2C	3.3µM*	?	8.9µM*	23µM*	-5%	4.6µM*
O=C1C2C3C=CC(C4CC34)C2C(=O)N1/N=C/c1ccc(-c2ccc(Cl)cc2[N+](=O)[O-])o1 (stereo not drawn)	?	0%	26%	?	2%	?
COc1cccc(/C=N/NC(=O)CSc2cccc3cccnc23)c1	?	?	8.9µM*	-6%	?	12µM*
CCN1C(=O)[C@@H]2[C@@H](c3ccc(-c4ccc5c(c4)OCO5)c(OC)c3)N3CCC[C@@]3(C(=O)OC)[C@@H]2C1=O	-10%	/	/	-8%	11µM*	?
COCCNCC1C(Oc2ccc(Cl)cc2)C(=O)N1c1ccccc1C (stereo not drawn)	?	7%	18%	-1%	-4%	?
CCOc1ccc(Sc2cc(C(=O)NCc3ccc(F)cc3)c3ccccc3n2)cc1	-27%	/	/	/	-13%	?
O=C(CSc1nnc(-c2ccccn2)n1Cc1ccco1)c1ccc(-c2ccccc2)cc1	29µM*	1%	?	-23%	-7%	?
COc1ccc(-c2cn(-c3ccc(C)c(Cl)c3)c(=S)[nH]2)cc1OC	?	10µM*	?	12%	?	?
O=C(CN1CC[n+]2c(-c3cccs3)csc21)c1ccc(Br)cc1	1.8µM*	-9%	?	?	-23%	3.7µM*
CCC(=O)Nc1cccc(NC(=S)NC(=O)c2ccccc2Cl)c1	-2%	9%	7%	?	-2%	?
CCCN(C(=O)CSc1nnnn1-c1ccccc1OC)C1CCS(=O)(=O)C1 (stereo not drawn)	6%	3%	12%	2%	1%	-3%
CCCCn1cc(S(=O)(=O)c2ccc(C)cc2)c(=O)c2cc(F)c(N3CCCCC3)cc21	18µM*	/	/	/	1%	13µM*
CCc1ccc(CN2CCC(CNC(=O)c3occc3C)CC2)nc1	/	/	/	/	77%	/
Cc1ccc(-n2nc(C)c(C(=O)NCCCN3CCN(c4cccc(Cl)c4)CC3)c2-n2cccc2)cc1	8.2µM*	/	/	/	?	5.8µM*
Cc1ccc(N=C2NC(=O)/C(=C\c3cccs3)S2)cc1C	?	4%	19%	?	1%	?
Cc1cnc(C(=O)N2[C@@H]3CC[C@H]2CC(NC(=O)c2ccc(F)cc2)C3)cn1 (stereo partly drawn)	/	/	/	/	30%	/
COC(=O)C[C@H]1c2cc(F)cc(F)c2S(=O)(=O)N1C1CCN(Cc2ccccc2)CC1	9.2µM*	/	/	/	?	6.5µM*
Cn1c(=O)c2c(nc(N3CCN(c4ccc([N+](=O)[O-])cc4)CC3)n2C)n(C)c1=O	-20%	1%	27%	?	-20%	18µM*
Cc1noc(C)c1-c1cc(NCCN2CCOCC2)ncn1	0%	?	0%	/	40µM*	-25%
COc1cccc(N2CCN(C(=O)C3CCCN(S(=O)(=O)c4cccc5nsnc45)C3)CC2)c1 (stereo not drawn)	9.2µM*	/	/	/	0%	9.2µM*
CC(=O)c1c(C(C)=O)c(C)n(Cc2ccc(Cl)cc2)c1C	16µM*	-23%	27%	-6%	0%	18µM*
CCCn1cc(S(=O)(=O)c2ccc(C)cc2)c(=O)c2cc(F)c(N3CCCC3)cc21	?	/	/	/	?	-27%
CC(C)(CNC(=S)NCCc1ccccc1)CNC(=S)NCCc1ccccc1	8.2µM*	8.9µM*	?	?	20µM*	29µM*
CCCCCCCCN1[C@@H](CC(=O)O)c2cc(F)ccc2S1(=O)=O	0%	/	/	/	-4%	3%
SMILES	DT40 TDP1 CPT	Gal4-VP16 FLuc	RORgamma inh	ELG1 DNA repair	12-LOX inh	DT40 TDP1 no CPT
COC(=O)N1CCC2(CCCN(Cc3ccc(C#N)cc3)C2)CC1	-9%	5%	-11%	/	4%[57.4 µM]	?
O=C(/C=C\Nc1ccccn1)c1ccccc1	-6%	13µM*	5µM*	?	15%	-23%
O=C(c1cn(-c2ccccc2)nc1-c1ccc(Cl)cc1)N1CCOCC1	-13%	5%	12%	-5%	-10%	-19%
Cc1ccccc1Cn1cnc(NC(=O)c2ccn(COc3ccc(F)cc3F)n2)n1	/	/	/	/	12%	/
O=C(NCc1ccccc1Br)c1ccc2c(c1)OCCO2	4%	16%	52%[1.91 µM]	23%	0%	-14%
C[C@@H](C(=O)NCc1c(F)cccc1Cl)N1C(=O)N2CCc3c([nH]c4ccccc34)[C@@]2(C)C1=O	18µM*	3%	14%	?	16%	21µM*
CCc1ccc(NC(=S)Nc2cccc3cnccc23)cc1	?	?	11µM*	?	14%	15µM*
COc1ccc(CC2CCN(C(=O)c3c(C)noc3-c3ccc4c(c3)OCO4)CC2)cc1	/	/	/	/	-6%	/
COc1cccc(/C=N/Nc2nc(Nc3ccc([N+](=O)[O-])cc3)nc(N3CCCC3)n2)c1O	8.2µM*	-14%	4.5µM*	6.5µM*	7%	5.8µM*
CCOC(=O)N1CCC(n2c(SCC(=O)N3CCC(C)CC3)nc3ccccc3c2=O)CC1	16µM*	1%	6%	?	-5%	?
CCOC(=O)N1CCN(Cc2nc3cc(NC(=O)CC)ccc3n2C(C)C)CC1	0.92µM*	/	/	/	-1%	0.73µM*
O=C(/C=C/c1cccs1)OC(C(=O)c1c[nH]c2ccccc12)c1ccccc1 (stereo not drawn)	/	/	/	/	-5%	/
COc1ccccc1CN1CCC(CNS(=O)(=O)c2cc(-c3cc(C)no3)ccc2C)CC1	?	-4%	-1%	-5%	-8%	?
CC(C)(C)Cn1nc(-c2ccc(Cl)cc2)c2c(N)ncnc21	8.4µM*	1%	6%	/	198%	?
O=C(Cn1cc(C(=O)c2ccco2)c2ccccc21)Nc1ccccc1	10µM*	12%	1%	-9%	-11%	12µM*
CC1=C(C(=O)N(C(C)C)C(C)C)CC(CC(=O)NCC2CCCCC2)C(=O)N1Cc1ccc(F)cc1 (stereo not drawn)	16µM*	/	/	/	-25%	18µM*
CCNC(=O)C1(C)CCN(Cc2ccc(C(F)(F)F)cc2)C1 (stereo not drawn)	?	/	/	/	-11%	-16%
CC(C)(C)c1cc(-c2ccccc2)c2cc([N+](=O)[O-])ccc2n1	/	/	/	/	19%	/
COC(=O)c1ccc(N2C(c3cc(OC)cc(OC)c3)=Cc3ccc(-c4cccnc4)cc3C2CC(=O)C2CC2)cc1 (stereo not drawn)	?	/	/	/	109%	?
CCCCCCN1C[C@H](n2cc(C3CC3)nn2)[C@@H](O)C[C@@H]1c1ccccc1	21µM*	/	/	/	?	9.2µM*
O=C(NC1CCC1)C1=NO[C@@H]2CN(CCc3ccccc3)C[C@H]12	/	/	/	/	-7%[176 µM]	/
